The sample as a whole holds a higher share of hits than the screen did.
LMNA splice mod – LMNA splicing modulation; 0.01% of 200,000 active; Potency, µM (highest dose often 46.1 µM), actives largely listed as inhibitors; HeLa LMNA splicing GFP/RFP minigene ratio, 48 h; active = well fitted inhibition curve with a large enough effect in the signal ratio, with a control signal flat, not every such curve was filed as active; inconclusive = small, poorly fitted or top-dose-only effect, or effect the other way, or a change in a side signal; the % refers to the signal ratio
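Read-out is the ratio of GFP to DsRed2 object intensity, acquired by 488 nm laser-scanning cytometry on HeLa lamin A-EGFP minigene reporter cells. Compound incubation 48 hrs at 37 °C in Opti-MEM with 2% FBS; DMSO 0.5% final.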
PNC inhibitor – perinucleolar compartment assembly inhibition. 3.1% of 140,000 active. AID 2417. PC3M PTB-GFP, PNC prevalence imaging, 16 h; active compounds read low. activity change (PNC), negative = inhibition, % at 10 µM;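 active = readout at or below -70, meaning at least 70% loss of cells showing the perinucleolar compartment, a nuclear body marking cancer cells; inconclusive = readout between -30 and a set limit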
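PC3M cells stably expressing PTB-GFP, 750–1000 cells/well, treated 16 h at 37 °C with compound (23 nl of library stock), in duplicate. After paraformaldehyde fixation and Hoechst stain, imaged at 20x; PNC prevalence scored by image analysis.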
IMPase cell inh – membrane-permeable compound that blocks inositol monophosphatase; P97697; CHO-M1 cells, IP1 accumulation, HTRF TR-FRET ratio; inhibition (IP1 accumulation), % at 46.1 µM; 120,000 tested, under 10 active; AID 901; active = well fitted curve in the direction sought with a large enough effect in the signal ratio, not every such curve was filed as active; inconclusive = small, poorly fitted or top-dose-only effect, or a change in a side signal; inactive = no such curve, though single readings can be large or run the other way; the % refers to the signal ratio;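 note: cells stimulated with carbachol in lithium chloride buffer; higher means more IMPase inhibition seen as more IP1 and lower FRET ratio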
Target sequence (P97697 whole entry, looked up): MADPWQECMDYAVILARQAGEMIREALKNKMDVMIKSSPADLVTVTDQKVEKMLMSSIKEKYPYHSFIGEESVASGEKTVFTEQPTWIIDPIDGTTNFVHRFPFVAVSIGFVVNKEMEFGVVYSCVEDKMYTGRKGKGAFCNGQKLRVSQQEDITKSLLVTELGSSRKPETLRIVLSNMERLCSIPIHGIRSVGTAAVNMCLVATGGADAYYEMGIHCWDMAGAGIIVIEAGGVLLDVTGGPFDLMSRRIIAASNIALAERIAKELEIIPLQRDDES
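Carbachol-driven Gq signalling in CHO-M1 cells (2000/well) generates IP1. Compounds that block IMPase raise IP1 and so reduce the FRET signal from Eu-anti-IP1 and d2-IP1 after a 10 min room-temperature lysis.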
Hits are given with their value; i = inactive; ? = inconclusive; nt = not tested or not shown.

SMILES	LMNA splice mod	PNC inhibitor	IMPase cell inh
Cn1c(CSc2ncccn2)nnc1SCC(=O)N1CCCCCC1	i	nt	nt
O=C(Nc1c2c(nc3ccccc13)CCCC2)c1ccccc1Cl	i	i	?
CC(Oc1ccccc1)C(=O)Nc1cccc(-c2cn3cccnc3n2)c1 (stereo not given)	i	nt	nt
Cc1ccc(Cn2ccnc2SCC(=O)Nc2ccc3c(c2)OCCO3)cc1	i	nt	nt
CC(=O)Nc1ccc(/C=N/NC(=O)c2cc3ccccc3nc2C)cc1	i	?	nt
COc1ccc(CCNC(=O)CCn2c(=O)c3cccn3c3ccc(F)cc32)c(OC)c1OC	i	nt	nt
Cc1ccc(C(=O)Nc2c(C)n(C)n(-c3ccccc3)c2=O)cc1S(=O)(=O)N1CCOCC1	i	i	i
COc1cc2c(cc1OC)CN(C(=O)C(C)(C)C)CC2	i	-105.8	i
CC(=O)c1cc(CN2C(=O)CCC2=O)cs1	i	?	i
COc1ccc(NC(=O)CSc2ccccc2)c(OC)c1	i	-81	i
O=C(Cc1c[nH]c2ccccc12)N/N=C/c1ccc(F)cc1	?	?	i
COc1ccccc1-n1c(SCC(=O)N2CCCC2)nc2cccnc21	i	-110	i
CCOc1ccc(CCNC(=O)CCSCc2cccc(Cl)c2)cc1OCC	i	nt	nt
CCc1cnc2c(c1SCC(=O)Nc1ccc(Cl)cc1)c(=O)n(C)c(=O)n2C	i	nt	nt
CC[C@@H]1OC(=O)[C@H](C)[C@H](O[C@@H]2C[C@](C)(OC)[C@H](O)[C@H](C)O2)[C@H](C)[C@H](O[C@@H]2O[C@@H](C)C[C@@H](N(C)C)[C@@H]2O)[C@](C)(O)C[C@H](C)[C@@H]2N[C@H](COCCOC)O[C@H]([C@@H]2C)[C@]1(C)O	i	nt	i
CCCCN(CC)CCNC(=O)c1cc2c(C)nc3ccccc3c2o1	?	?	i
CC(=O)Nc1cccc(NC(=O)CSc2nc3ccccc3o2)c1	i	i	nt
CN(Cc1ccccc1)C(=O)c1ccc(CSc2nc3cccnc3n2Cc2ccccc2F)cc1	i	nt	nt
CSc1nc2sc(-c3ccccc3)cc2c(=O)n1N	i	i	i
O=C1OC(NCc2cccnc2)(c2ccc(Cl)cc2)c2ccccc21 (stereo not given)	i	nt	nt
CN(c1ccc(C(=O)N2CCN(Cc3ccc4c(c3)OCO4)CC2)cc1)S(=O)(=O)c1ccccc1	?	i	i
COC(=O)c1cc(NC(=O)c2ccc(F)cc2)cc(C(=O)OC)c1	i	nt	nt
O=C(N1CCOCC1)C1(c2ccccc2)CCCCC1	i	-105	i
COc1ccc(OCC(=O)OCc2cc(=O)n3cc(C)sc3n2)cc1	i	nt	nt
COc1ccc(-c2c[n+]3c(n2-c2ccccc2)CCCCC3)cc1	i	i	i
SMILES	LMNA splice mod	PNC inhibitor	IMPase cell inh
Cc1cccc(C)c1OCc1n[nH]c(=S)o1	i	i	i
CSc1cccc(NC(=O)CSc2nc3ccccc3o2)c1	i	-98.2	i
Cc1nc(CCN2C(=O)c3ccccc3C2=O)cs1	i	-111	i
Cn1cc(Cl)c(C(=O)NC2CCCCCC2)n1	i	i	i
COc1ccccc1CNc1cc(C)nc2nc(-c3ccc(C)cc3)nn12	i	nt	nt
COc1ccc(NC(=O)c2ccco2)cc1NC(=O)c1cccs1	i	i	?
CCCOc1ccc(C(=O)N(Cc2cccs2)C2CCS(=O)(=O)C2)cc1 (stereo not given)	i	nt	nt
CCn1c(SCC(=O)N2CCN(c3ccccc3)CC2)nnc1-c1ccncc1	i	-100.0	i
O=C(COc1ccc(C(=O)c2ccccc2)cc1)NCc1ccc(F)cc1	?	-81	i
Cc1ccc(C(=O)CSc2ncnc3sc4c(c23)CCC(C)C4)cc1 (stereo not given)	i	-118.9	i
CCC1(CC)Cc2ccccc2-c2nc(NCCO)[nH]c(=O)c21	i	-100.0	i
Cc1ccc(C)c(Cn2c(=O)c3c(nc4n3CCN4c3ccc(F)cc3)n(C)c2=O)c1	i	nt	nt
COc1ccc(OC)c(/C=N/NC(=O)c2cc3c(OC)c(OC)ccc3[nH]2)c1	i	-112	nt
COc1ccc(OC)c(NC(=O)COCc2cc(-c3ccco3)on2)c1	i	nt	nt
Cc1onc(-c2ccccc2Cl)c1C(=O)Nc1ccc(-c2cn3cccnc3n2)cc1	i	-91	i
CC(=O)N1c2ccccc2CC1C(=O)N1CCN(c2cccc(Cl)c2)CC1 (stereo not given)	i	nt	nt
COc1cc(CN2CCN(Cc3ccc(C)cc3)C(CCO)C2)cc(OC)c1O (stereo not given)	i	nt	nt
CCC/C(O)=C1\C(=O)CC(C)(C)CC1=Nc1ccc(OC)cc1OC	?	-139	i
CCOC(=O)CNC(=O)CSc1nc2cccnc2n1Cc1ccccc1	i	-80	i
O=C1CCCN1CCCNS(=O)(=O)c1ccc(Br)cc1	i	nt	nt
CCC(C)(C(=O)NC1CCCCC1)N(C)C(=O)c1ccccn1 (stereo not given)	i	-106	i
CC(C)(C)c1ccc(C(=O)Nc2ccc(C=C(C#N)C#N)cc2)cc1	i	-134	nt
